TDP1 cell noCPT – qHTS for Inhibitors of human tyrosyl-DNA phosphodiesterase 1 (TDP1): qHTS in cells in absence of CPT; DT40 Tdp1-/- hTDP1 cells, no CPT, ATP luminescence, 48 h; Potency, µM (top dose mostly 46.2 µM), for inactives: top-dose activity change, negative = growth inhibition, usual class: inhibitors; actives 15% (n = 420,000); note: potency is the fitted concentration of half-maximal effect; nearly all actives have a fitted effect of over 55% in size
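Stably hTDP1-transfected Tdp1-null chicken DT40 cells were treated with library compounds minus camptothecin and grown for at least 48 hr at 37 °C, after which cellular ATP was quantified by luminescence.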
DT40 TDP1 CPT – qHTS for Inhibitors of human tyrosyl-DNA phosphodiesterase 1 (TDP1): qHTS in cells in presence of CPT; chicken DT40 Tdp1-/-;hTDP1 cells + 20 nM CPT, ATP luminescence, 48 h; Potency, µM (titrated, usually from 46.2 µM), for inactives: at the highest dose activity change, negative = growth inhibition, actives largely listed as inhibitors; actives 12% (n = 420,000); AID 686979, 2013; note: potency is the fitted concentration of half-maximal effect; nearly all actives have a fitted effect of over 55% in size
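Chicken DT40 Tdp1-/- cells complemented with human TDP1, 400 cells/well, exposed to compounds plus 20 nM camptothecin for at least 48 h at 37 C; viability read as ATP content by CellTiter-Glo luminescence.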
HT1080 IDH1KD tx – qHTS for induction of synthetic lethality in tumor cells producing 2HG: qHTS for the HT-1080-IDH1KD cell line; AID 686971, 2013; HT-1080 IDH1 knockdown viability, ATP luminescence, 48 h; Potency, µM (highest dose often 46.1 µM), for the others: at the top dose activity, negative = toxicity, most hits filed as cytotoxic; actives 2% (n = 360,000);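 note: potency is the fitted concentration of half-maximal effect; 0% = DMSO wells and -100% = cell-free medium wells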
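Knockdown cells (IDH1KD HT-1080) received compounds 2 h after plating at 750 cells/well and were kept 48 h at 37 °C in 5% FBS RPMI. A CellTiter-Glo luminescence read gave % activity for curve fitting.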
HT1080-NT tox – qHTS for induction of synthetic lethality in tumor cells producing 2HG: qHTS for the HT-1080-NT fibrosarcoma cell line. HT-1080-NT fibrosarcoma viability, CellTiter-Glo ATP luminescence, 48 h. Potency, µM (titrated, usually from 46.1 µM), without a hit: at the highest dose activity, negative = less viability, most hits filed as cytotoxic. actives 1.6% (n = 360,000). AID 686970, 2013;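 note: NT is the 2HG producing partner of a matched IDH1 knockdown line; potency is the fitted concentration of half-maximal effect; 0% = DMSO-treated cells and -100% = media-only wells without cells; nearly all actives have a fitted effect of over 55% in size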
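Toxicity toward the 2HG-producing NT line was scored as %Activity, normalised to DMSO and no-cell wells, from CellTiter-Glo luminescence after 48 hours' treatment.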
IL1B secr inh – qHTS for Inhibitors of Inflammasome Signaling: IL-1-beta AlphaLISA Primary Screen. AID 743279, 2014. activity change, % at 57.5 µM. THP-1 LPS/ATP IL-1B secretion, AlphaLISA, 16 h; hits give low values. actives 4.7% (n = 360,000); in the data active = activity change below about -50%; inconclusive = mostly about -30% to -49%
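THP-1 cells pretreated 1 hr with compounds (up to 57.5 uM final), then stimulated with LPS (250 ng/mL final) plus ATP (1.25 mM final); secreted IL-1B measured by AlphaLISA after 16 hr, decreased signal indicating inhibition.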
* hit, by the source's call; u = inconclusive; x = not tested or not shown; [ ] = another dose, or the depositor's remark. Most compounds without a hit are left out; they make up all but 19% or so of the library. Unless noted, calls come from the whole dose curve; as a rule, active = well fitted curve in the direction sought with a large enough effect; inconclusive = small, poorly fitted or top-dose-only effect, or another doubt; inactive = no such curve, though single readings can be large; an effect the other way counts as inactive or inconclusive. Unless noted, % is set by controls: 0 for no effect and ±100 for the full control effect.

SMILES | TDP1 cell noCPT | DT40 TDP1 CPT | HT1080 IDH1KD tx | HT1080-NT tox | IL1B secr inh
COn1c(-c2ccccc2)nc2c1CCc1nonc1-2 | -14% | -8% | 10% | 8% | -27
O=C(N/N=C\c1c(O)ccc2ccccc12)c1ccc(Cn2cccn2)o1 | 5.8µM* | 5.8µM* | u | u | 74
CCCCCCCCCC[n+]1ccc(/C=C/c2c[nH]c3ccccc23)c2ccccc21 | 2µM* | 1.6µM* | x | x | x
CC(NC(=O)c1cnc2ccccc2n1)c1ccccc1 (configuration not stated) | u | -7% | -15% | -9% | 39
Cc1nc2c3cc(F)ccc3n(Cc3ccccc3F)c2s1 | u | 7.3µM* | 18µM* | 21µM* | 8
O=C1CN(C(=O)C2CCC(=O)N(CCc3ccc(Cl)cc3)C2)CCN1 (configuration not stated) | -7% | -12% | 3% | 1% | 21
CCCCN(C(=O)CCCc1nc2ccccc2c(=O)[nH]1)c1c(N)n(CC(C)C)c(=O)[nH]c1=O | -5% | -6% | 8% | -1% | 1
COc1ccc(C(=O)N[C@H](C(=O)Nc2nc3c(s2)CCCC3)C(C)C)cc1 | 23µM* | u | 1% | -2% | -25
O=C(Nc1ccc(-c2nc3ncccc3o2)cc1)c1ccc(Br)o1 | u | u | -9% | 0% | -55*
O=C(CCS(=O)(=O)c1ccc(F)cc1)Nc1nnc(-c2ccc(F)cc2)o1 | 16µM* | 13µM* | 1% | -7% | u
O=c1c2c(n3nnnc3n1Cc1ccccc1)-c1ccccc1CC21CCCC1 | u | -29% | 6% | 8% | 14
CCCCS(=O)(=O)c1oc(-c2ccc(F)cc2)nc1S(=O)(=O)c1ccc(C)cc1 | 0.58µM* | 1µM* | x | x | x
Cc1n[nH]c(C)c1S(=O)(=O)N(CC(=O)Nc1ccc(C(F)(F)F)cc1)c1ccc(C(C)C)cc1 | u | 15µM* | x | x | x
CCCc1cc(=O)n2nc(N3CCC(C(=O)Nc4c(F)c(F)c(F)c(F)c4F)CC3)sc2n1 | -19% | -23% | 3% | 11% | -3
COc1ccc(OC)c(S(=O)(=O)N2CCCC(C(=O)N3CCOCC3)C2)c1 (configuration not stated) | 3% | 4% | 4% | -16% | 11
COCCn1c(=S)[nH]c2cc(C(=O)N3CCN(c4ccccc4OC)CC3)ccc2c1=O | u | u | 2% | -6% | 4
Cc1c(C(=O)NCC2CCCN(C)C2)cnn1-c1ncc2c(n1)-c1ccccc1CCC2 (configuration not stated) | -12% | -5%[9.04 µM] | x | x | x
CCOc1ccc(S(=O)(=O)NCc2ccccc2)cc1C(N)=O | u | u | -16% | 2% | -8
O=C(CSc1nnc(CNC(=O)c2ccco2)o1)Nc1ccc(F)cc1F | 17% | -6% | 0% | 7% | -9
CCOc1ccc(N(Cc2nnc3n2CCCCC3)C(=O)Nc2cccc(C)c2)cc1 | 1% | 13% | 7% | 25% | -8
CC(Nc1nc(N2CCCCC2)nc2ccccc12)c1ccccc1 (configuration not stated) | 23µM* | u | u | u | u
Cc1ccc(NC(=O)CCCC2CCCCC2)c(O)c1 | -24% | -20% | -5% | u | 13
Cc1sc2nc(CSc3ccc([N+](=O)[O-])c(C(F)(F)F)c3)[nH]c(=O)c2c1C | u | u | u | -28% | 15
COc1ccc2oc(=O)c(C(=O)Oc3ccc(NC(C)=O)cc3)cc2c1 | -5% | -6% | 0% | 0% | 8
Cc1cc(C)c(S(=O)(=O)N2CCOC2CNC(=O)C(=O)NCCc2c[nH]c3ccccc23)c(C)c1 (configuration not stated) | 18µM* | 26µM* | -4% | -16% | -8
SMILES | TDP1 cell noCPT | DT40 TDP1 CPT | HT1080 IDH1KD tx | HT1080-NT tox | IL1B secr inh
CCOc1ccc(CCNC(=O)c2cnc(C)cn2)cc1OCC | 1% | -20% | 1% | 5% | 14
Cc1cccc(/C=C/C(=O)c2ccc([N+](=O)[O-])o2)c1 | 0.65µM* | 0.58µM* | u | -20% | -100*
CCOc1ccc(CCNC(=O)c2cc3n(n2)CCCN(Cc2ccc(C)cc2)C3=O)cc1OCC | 15µM* | 9.2µM* | x | x | x
CCOc1ccc(N(CC(=O)N2CC=C(c3ccccc3)CC2)S(=O)(=O)c2c(C)noc2C)cc1 | u | u | 3% | 0% | -7
COc1ccc(-c2cc3cc4c(cc3cn2)OCO4)cc1 | -18% | -20% | 11% | 13% | 30
CCOC(=O)c1c(-c2ccccc2)[nH]c2ccc(O)cc12 | u | -12% | -1% | -2% | -55*
Cc1cc(C(=O)NC2CCCN(Cc3ccccc3F)C2)n[nH]1 (configuration not stated) | 11% | 2% | 7% | u | 5
CCc1ccc(C(=O)Nc2cc(C)on2)o1 | -19% | -12% | 18% | u | -8
CCc1c(C)sc(NC(=O)c2ccco2)c1C#N | 15% | -7% | -1% | 0% | -17
CCOC(=O)C1(Cc2ccc(Cl)cc2)CCN(Cc2cn(CC)nc2C)CC1 | u | 16µM* | 7% | -2% | u
COc1ccc([N+](=O)[O-])c(S(=O)(=O)c2ccc(Cl)cc2)n1 | 0.65µM* | 1µM* | 8.2µM* | 23µM* | -95*
Cc1ccc2c(CSc3nc4ccccc4c(=O)n3CCCO)cc(=O)oc2c1C | 23µM* | u | u | u | -4
O=C(NCc1ccccc1)C12CC3CC(CC(C3)C1)C2 | -14% | -2% | 15% | 3% | -10
CCOC(=O)CC(NC(=O)C1c2ccccc2Oc2ccccc21)c1ccccc1Cl (configuration not stated) | u | u | 12% | -8% | -4
CN(Cc1ccco1)c1cc(-c2cccc(NS(C)(=O)=O)c2)ncn1 | -9% | -19% | x | x | x
CCOC(=O)N1CCN(C(=O)c2ccc3c(c2)N(Cc2ccccc2)CCS3)CC1 | 26µM* | u | 1% | 3% | 7

Screening data: PubChem BioAssay, National Center for Advancing Translational Sciences (NCATS)
